# Screening data deposited in PubChem by National Center for Advancing Translational Sciences (NCATS).
# In the library only some 8.2% were active in any assay of this set; here they are far more common.
# KB-V1 MDR tox: KB-V1 MDR subline cytotoxicity. 3.4% of 400,000 active. Potency, µM (highest dose often 46.1 µM), usual class: cytotoxic. KB-V1 MDR cells viability, CellTiter-Glo, 72 h. AID 1347076; also: nearly all actives have a fitted effect of over 60% in size
#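 Cytotoxicity via CellTiter-Glo luminescence after 72 h compound exposure at 37 degrees C. Cells: drug-selected KB-V1 line, DMEM phenol-red free plus 10% FBS. Compounds tested at multiple concentrations; normalized data fitted to concentration-effect curves.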
# MCF10A rereplic: induces DNA re-replication in MCF 10a normal breast cells. MCF 10A DNA re-replication, Hoechst nuclear intensity, 48 h. 2.9% of 350,000 active. Potency, µM (series often up to 46.1 µM), hits mostly activators; also: nearly all actives have a fitted effect of over 50% in size
# KB-3-1 cytotox: kills parental KB-3-1 adenocarcinoma cells; KB-3-1 viability, CellTiter-Glo ATP luminescence, 72 h; Potency, µM (highest dose often 46.1 µM), most hits filed as cytotoxic; 1.4% of 400,000 active; AID 1347075; also: nearly all actives have a fitted effect of over 60% in size
#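 Parental KB-3-1 adenocarcinoma cells in phenol-red-free DMEM with 10% FBS were pin-treated with compounds at several concentrations, incubated 72 h at 37 °C, and viability read by CellTiter-Glo luminescence; concentration-effect curves were fitted after normalization.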
# SW480 rereplic: induces DNA re-replication in SW480 colon adenocarcinoma cells. SW480 DNA re-replication, Hoechst DNA content imaging, 48 h. Potency, µM (titrated, usually from 46.1 µM), hits mostly activators. 1.8% of 340,000 active; also: nearly all actives have a fitted effect of over 55% in size
#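 Cells (250 per well) received 23 nL compound or DMSO by pin tool and were kept 48 hr at 37 C, 5% CO2. Nuclei were then stained with Hoechst for 40 min and scanned for DNA content.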
# ELG1 DNA repair: ELG1-dependent DNA repair inhibition. HEK293T ELG1-luciferase reporter, luminescence, 16 h; DNA damage induced by 5-fluorouridine. AID 504467. Potency, µM (series often up to 46.1 µM), actives largely listed as inhibitors. 2.3% of 330,000 active; also: nearly all actives have a fitted effect of over 55% in size
#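 In this reporter screen, reduction of luminescence relative to DMSO vehicle indicated activity. Compounds and 5-fluorouridine were added together to 2,000 cells per well, incubated for 16 hr at 37 °C, then developed with ONE-Glo.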
# A number is an active result; - = inactive; ? = inconclusive; . = not tested or not shown; [ ] = dose if it differs, or a comment. Calls follow the shape of the dose curve; as a rule, active = well fitted curve in the direction sought with a large enough effect; inconclusive = small, poorly fitted or top-dose-only effect, or another doubt; inactive = no such curve, though single readings can be large; an effect the other way counts as inactive or inconclusive.
SMILES,KB-V1 MDR tox,MCF10A rereplic,KB-3-1 cytotox,SW480 rereplic,ELG1 DNA repair
CCS(=O)(=O)Nc1cccc(C2=NN(C(=O)c3ccco3)C(c3ccco3)C2)c1 (stereo unspecified),-,13µM,8.2µM,13µM,-
O=C(c1ccccc1)c1cc(F)c(N2CCOCC2)cc1Cl,?,-,-,-,-
O=C1OCCN1C(=O)[C@H]1[C@H](c2ccc(Cl)cc2)C(c2ccccc2)=NN1c1ccc(Br)cc1,-,?,-,23.1µM,-
CNCC(=O)c1c[nH]c2ccccc12,-,.,-,.,.
Cc1ccc(NS(=O)(=O)c2ccc(NC(=O)c3ccccc3C(=O)O)cc2)c(C)c1,-,-,-,-,.
N#Cc1c(N)nc2c(c1-c1ccccc1)CCC2,10µM,?,?,?,?
CN1CCN(c2ccc(Nc3c4ccccc4nc4ccccc34)cc2)CC1,23µM,.,15µM,.,.
Cc1ccc(C2CC(c3ccccc3)=NN2c2ccccc2)o1 (stereo unspecified),-,18µM,-,15µM,?
COc1cc(CN2CCc3nc(N4CCN(c5ncccn5)CC4)ncc3C2)cc(OC)c1OC,6.51µM,.,?,.,.
Nc1ccc(-c2cc(-c3cccc(N)c3)nc(-c3ccccc3)n2)cc1,-,16.4µM,?,?,?
N#CC1=C(N)Oc2c(ccc3cccnc23)C1c1cccnc1 (stereo unspecified),?,8.2µM,?,2.59µM,?
CCCCn1c(-c2csc(C(C)C)c2)n[nH]c1=S,23µM,-,-,-,-
CN(C)CC(=O)Nc1ccc2c(c1)[C@H]1C[C@H](CC(=O)NCc3ccc4c(c3)OCO4)O[C@H](CO)[C@H]1O2,-,.,-,.,.
CC1CCN(C(=O)COC(=O)c2cccc(S(=O)(=O)N(C)c3ccccc3)c2)CC1,21µM,?,-,-,-
O=C(CN1CCCC1)N1CCCc2c1c(=O)oc1ccc(OCc3ccccc3)cc21,18.4µM,-,-,?,?
Cc1cc(C)cc(-n2c(C)cc(/C=N/NC(=O)CSc3ncccn3)c2C)c1,?,18µM,?,?,-
CCCSCCCNC(=O)c1ccc2nc(Cc3ccccc3)oc2c1,-,.,-,.,.
Cc1nnc2n(c1=O)C(CS(=O)(=O)c1ccccc1)CS2 (stereo unspecified),-,-,-,-,-
COCCNC(=O)c1cc(-c2cccs2)on1,20.6µM,-,20.6µM,-,?
C=CCOc1nc2c(c(=O)n(C)c(=O)n2C)n1Cc1ccccc1,8.2µM,-,?,?,?
CC[C@@]1(C(=O)OC)N[C@H](CN(C)C(=O)Nc2ccc(OC)cc2)[C@@H]2C(=O)N(C)C(=O)[C@@H]21,-,-,-,-,-
CCOC(=O)N1CCN(Cc2ccccc2Cl)CC1,-,-,-,-,.
Cc1ccc(C(=O)Nc2nnc(S(=O)(=O)N(C)Cc3ccc(F)cc3)s2)cc1,-,.,-,.,.
Cc1cccc(S(=O)(=O)NC(=O)C2(C)CCN2C(=O)Cc2ccc(Cl)cc2Cl)c1 (stereo unspecified),-,.,-,.,.
C[C@@H]1CN([C@H](C)CO)C(=O)c2cc(Br)cnc2O[C@@H]1CN(C)C(=O)Nc1ccccc1,-,.,-,.,.
SMILES,KB-V1 MDR tox,MCF10A rereplic,KB-3-1 cytotox,SW480 rereplic,ELG1 DNA repair
Cc1c(OC(C)C(=O)NCC(O)c2ccccc2)ccc2c3c(c(=O)oc12)CCCC3 (stereo unspecified),-,-,-,-,15µM
COC(=O)c1ccc(Nc2nc(-c3ccc(C)cc3)nc3ccccc23)cc1,?,.,-,.,.
COc1ccc(-c2cn[nH]c2-c2ccc(OCc3ccccc3)cc2O)cc1,-,13µM,-,?,21µM
COc1ccc2[nH]c(CCc3nc4c(OC)c(OC)ccc4[nH]3)nc2c1OC,-,.,-,.,.
CC(=O)N(C(C)=O)c1ncc2c([nH]c3ccccc32)c1C#N,6.5µM,-,-,-,?
CC(=O)N[C@H]1[C@H](O[C@@H]2c3ccc(c(Cl)c3)Oc3cc4cc(c3O[C@@H]3O[C@H](CO)[C@@H](O)[C@H](O)C3C)Oc3ccc(cc3Cl)C[C@H]3NC(=O)[C@@H](N)c5ccc(O)c(c5)Oc5cc(O)cc(c5)[C@H](NC3=O)C(=O)N[C@H]4C(=O)N[C@H]3C(=O)N[C@@H]2C(=O)N[C@@H](C(=O)O)c2cc(O)cc(O[C@H]4O[C@H](CO)[C@@H](O)C(O)[C@@H]4O)c2-c2cc3ccc2O)O[C@H](CO)[C@@H](O)[C@@H]1O (stereo partly specified),.,-,.,-,.
